Shown are actives, neighbours in structure and some others; about 2.4% of the full set was active somewhere.
POLH inh: inhibitors of human DNA polymerase eta | Potency, µM (series often up to 114 µM), for inactives: at the top dose activity change, negative = inhibition, most hits filed as inhibitors | actives 1.2% (n = 390,000) | Q9Y253 | AID 588591 | recombinant Pol eta, fluorescent DNA replication assay; note: % is set by controls: 0 for no effect and ±100 for the full control effect
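Pol eta at 10 nM preincubated with compounds 15 min at room temperature; reaction started with fluorescent substrate (50 nM final) and read kinetically at 0 and 10 min.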
FEN1 inh: blocks human flap endonuclease 1; AID 588795; Recombinant FEN1 flap cleavage, fluorescence, 15 min; Potency, µM (series often up to 114 µM), for inactives: at the top dose activity change, negative = inhibition, most hits filed as inhibitors; actives 0.35% (n = 390,000); note: % is set by controls: 0 for no effect and ±100 for the full control effect; nearly all actives have a fitted effect of over 65% in size
Target sequence (P39748 whole entry, looked up): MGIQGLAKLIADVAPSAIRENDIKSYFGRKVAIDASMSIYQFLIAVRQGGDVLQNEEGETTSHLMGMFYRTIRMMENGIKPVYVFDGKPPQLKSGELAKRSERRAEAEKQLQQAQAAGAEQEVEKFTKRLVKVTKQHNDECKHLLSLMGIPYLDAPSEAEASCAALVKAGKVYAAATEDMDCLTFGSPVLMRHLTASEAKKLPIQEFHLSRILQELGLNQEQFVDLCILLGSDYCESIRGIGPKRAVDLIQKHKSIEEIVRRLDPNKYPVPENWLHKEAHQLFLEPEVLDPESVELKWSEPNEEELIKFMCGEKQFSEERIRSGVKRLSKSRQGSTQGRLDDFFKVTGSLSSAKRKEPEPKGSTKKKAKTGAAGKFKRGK
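Compounds are tested as a concentration series against 10 nM FEN1; after a 15 min room-temperature preincubation, 50 nM substrate starts cleavage, with plate reads at 0 and 15 min. Normalized responses are fitted by a Hill equation.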
Pol kappa inh: blocks human DNA polymerase kappa activity; Q9UBT6; purified Pol kappa, fluorescent DNA synthesis assay, 10 min; Potency, µM (top dose mostly 107 µM), inactives show top-dose activity, negative = inhibition, actives largely listed as inhibitors; actives 0.53% (n = 400,000); AID 588579; note: % is set by controls: 0 for no effect and ±100 for the full control effect
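50 nM final substrate added after 15 min RT preincubation of 10 nM Pol kappa with compound; fluorescence read at 0 and 10 min.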
Pol iota inh: DNA polymerase iota (human) inhibition; Potency, µM (highest dose often 115 µM), for the others: at the top dose activity, negative = inhibition, actives largely listed as inhibitors; Pol iota fluorescent replication assay, 10 min; actives 1% (n = 390,000)
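Fluorescent replication assay read twice, at 0 min and 10 min after adding 50 nM (final) substrate. Enzyme (10 nM) and compounds were first incubated 15 min at room temperature; enzyme-free buffer wells were negative controls.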
Pol beta inh: inhibitors of human DNA polymerase beta; P06746; Pol beta primer extension/strand displacement, fluorescence kinetic; Potency, µM (doses to about 114 µM), without a hit: top-dose activity change, negative = inhibition, most hits filed as inhibitors; actives 1.3% (n = 340,000); AID 485314; note: % is set by controls: 0 for no effect and ±100 for the full control effect
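Reaction started by 50 nM substrate onto compound-treated Pol beta (10 nM, 15 min preincubation, room temperature); plates read at 0 min and 10 min. Normalized concentration-effect data fitted by four-parameter Hill equation.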
PGK inhibitor: blocks T. brucei phosphoglycerate kinase; Potency, µM (doses to about 57.5 µM), for inactives: at the top dose activity change, negative = inhibition, most hits filed as inhibitors; PGK/GAPDH coupled, Kinase-Glo luminescence, 60 min; AID 602233; actives 0.043% (n = 380,000); note: % is set by controls: 0 for no effect and ±100 for the full control effect; nearly all actives have a fitted effect of over 60% in size
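Recombinant glycosomal PGK reaction used 1,3-bisphosphoglycerate generated in-well by GAPDH (100nM final) in 100mM TEA pH 7.6, 5mM MgCl2, 0.01% Tween-20. After 60 minutes at room temperature, ATP was read by Kinase-Glo Plus luminescence end-point.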
* marks the source's active call; other numbers are inactive results; i = inactive; ? = inconclusive; / = no result given; [ ] = another dose, or the depositor's remark. Calls come from the whole dose curve; as a rule, active = well fitted curve in the direction sought with a large enough effect; inconclusive = small, poorly fitted or top-dose-only effect, or another doubt; inactive = no such curve, though single readings can be large; an effect the other way counts as inactive or inconclusive. Potency is the fitted concentration of half-maximal effect.

SMILES	POLH inh	FEN1 inh	Pol kappa inh	Pol iota inh	Pol beta inh	PGK inhibitor
Cc1nc2ccc(NC(=S)NCCCO)cc2nc1C	?	-1%	-14%	18µM*	0%	-5%
Cc1ccc2c(c1)C1C=CCC1C(C(=O)O)N2 (stereo unspecified)	/	/	/	/	3.5µM*	/
Cc1c(N2C(=O)c3ccc4c5c(ccc(c35)C2=O)CC4)c(=O)n(-c2ccccc2)n1C	2.8µM*	50µM*	50µM*	5.6µM*	5µM*	?
O=C(NCCO)c1ccc(CSc2nc3ccccc3[nH]2)cc1	-11%	-4%	-3%	21%	32%	-4%
Cn1c(/N=C/c2cccs2)nc2ccccc21	-4%	-14%	-9%	20%	25%	-11%[11.5 µM]
NCCCCCCC(O)(P(=O)(O)O)P(=O)(O)O	/	/	11%[60.1 µM]	/	/	/
CN(CC(=O)Nc1ccc(F)cc1)C(=O)CCc1nc2sc3c(c2c(=O)[nH]1)CCCC3	16µM*	-15%	-36%	35µM*	/	-20%
COc1cccc2sc3ccc(NCCC4CCCN4C)cc3c(=O)c12 (stereo unspecified)	?	?	-11%	?	-24%	-2%
COc1ccc(Cl)cc1NC(=O)Cn1ncc2c3ccccc3n(Cc3ccccc3)c2c1=O	-6%	0%	-4%	-12%	7%	2%
O=c1c(-c2cccs2)nc2cnc(N3CCNCC3)nc2n1Cc1cccs1	/	/	32µM*	/	/	/
COC(=O)C1=C[C@@H](C(=O)OC)[C@@H]2C3=C(C(=O)[C@@]2(C)NC(=O)c2ccccc2)[C@H](C)[C@@H]2C(=O)N(c4ccccc4)C(=O)[C@@H]2[C@@H]3C1	/	3%	-10%	21%	/	/
Cc1ccc(C(C[N+](=O)[O-])c2c(C)[nH]n(-c3ccccc3)c2=O)cc1 (stereo unspecified)	-9%	-5%	2%	1.1µM*	28%	-7%
COc1ccccc1-n1c(=O)c(C#N)c(-c2ccc([N+](=O)[O-])cc2)c2cc(C(=O)c3cc(F)ccc3O)cnc21	5%	-18%	0%	-18%	-1%	-12%
CCN1CCN(C(c2ccc(F)cc2)c2c(O)cc(C)n(CCOC)c2=O)CC1 (stereo unspecified)	-9%	-5%	-5%[60.1 µM]	22%	9%	-10%
O=C1CCc2cc(S(=O)(=O)NC3CCCCC3)cc3c2N1CC3	?	22%	-1%	50µM*	/	-4%
Cc1nnc(N2CCN(c3ccccc3)CC2)c2c1nnn2Cc1ccc(F)cc1	-16%	19%	-1%	6%	-2%	6%
Cc1ccc(C)c(OCC(O)CN2CCN(CCN3C(=O)c4cccc5cccc(c45)C3=O)CC2)c1 (stereo unspecified)	-16%	?	-9%	-26%	-19%	6%
COc1ccc(NC(=O)C2CCCN2S(=O)(=O)c2ccc3c(c2)CCCC(=O)N3)cc1Cl (stereo unspecified)	-11%	1%	4%	33%	14%	-11%
CCc1nn2c(N)c(/C=C3\C=Nc4ccccc43)c(=O)nc2s1	3%	-8%	-21%	20%	-3%	-11%
CN=c1scc(-c2ccc(F)cc2)n1/N=C/c1ccc(O)c(O)c1	?	-12%	-23%	?	5µM*	-14%
Cc1cc(SCC(=O)Nc2ccc(C(F)(F)F)cc2)nc(=O)[nH]1	1%	-1%	-6%[60.1 µM]	38%	3%	-2%
Cc1cc(C)cc(-n2ccnc2SCC(=O)Nc2ccc(C)cc2C)c1	-18%	-5%	-7%[60.1 µM]	11%	-2%	i
CCCCc1nnc(SCCSc2nnc(CCCC)n2N)n1N	-10%	0%	-6%	89µM*	28%	-8%
Cc1cc2oc3ccc(NCCCn4ccnc4)cc3c(=O)c2cc1C	56µM*	0%	-41%	22µM*	/	-4%
CC(C)c1ccc(OCc2cc(=O)n3c(-c4ccccc4)csc3n2)cc1	?	12%	-24%	?	20µM*	-7%
SMILES	POLH inh	FEN1 inh	Pol kappa inh	Pol iota inh	Pol beta inh	PGK inhibitor
CCOc1[nH]c(/N=C/c2ccc(OC)cc2)c(C#N)c1C#N	/	79µM*	-22%	?	/	/
CC1(C(O)(C#CC[N+]2(C)CCCCC2)c2ccccc2)CCCC1 (stereo unspecified)	6%	0%	-8%	66%	-28%	4%
Cc1cccc(NC(=O)CN2C(=O)S/C(=C\c3ccc(O)c([N+](=O)[O-])c3)C2=O)c1	?	-1%	-15%	-8%	?	?
CCC(=O)N1CCc2cc(Br)cc(S(=O)(=O)N(CC)Cc3ccccc3)c21	-23%	-2%	-3%	4%	-13%	-3%
CCOC(=O)N1CCC(NC(=O)c2cccc3c2C(=O)N(c2ccc(OC)cc2)C3)CC1	18µM*	-1%	50µM*	?	10µM*	-9%
CCS(=O)(=O)C1=NSC2=NC(=O)/C(=C\c3ccc(OC(=O)c4ccco4)cc3)C(=N)N21	79µM*	-1%	3%	?	-22%	-12%
C/C=C\C=C/C(=O)Nc1cccc(C2=NOC3(C2)C[C@@H](C(N)=O)N(C(=O)/C=C/C=C\C)C3)c1 (stereo partly specified)	7.9µM*	50µM*	20µM*	10µM*	6.3µM*	?
CC(C)(C)c1nc2ccccc2c2nnc(SCC(=O)Nc3nccs3)n12	-2%	-8%	-5%	22%	14%	/
CCOc1cccc2sc(N(Cc3cccnc3)C(=O)C3CCCCC3)nc12	5%	-22%	-6%[60.1 µM]	-4%	-17%	-7%
Cc1ccc(-c2csc(N3N=C(c4ccccc4)/C(=C\c4ccc(N(C)C)cc4)C3=O)n2)cc1	/	/	/	/	50µM*	/
O=C1CC(C(=O)Nc2ccc(O)c(C(=O)O)c2)C(c2ccccc2)O1 (stereo unspecified)	50µM*	4%	-14%	?	-10%	/
Cc1ccc(SCc2cc(=O)c3c(=O)n(-c4ccccc4)[nH]c3[nH]2)cc1	-3%	-9%	?	22µM*	35µM*	0%
O=C(OCc1cc(=O)n2c(n1)sc1ccccc12)c1ccc(O)cc1	?	-11%	-10%	-5%	10µM*	3%
O=C1C=C(Nc2cccnc2)c2ccccc2C1=O	32µM*	-7%	-14%	50µM*	/	-15%
O=C(Cn1ncc2c([nH]c3ccccc32)c1=O)NCc1cccc(Cl)c1	-6%	16%	-15%	8%	0%	1%
N#CC1=C(N)OC2=C(CCC/C2=C/c2ccoc2)C1c1ccoc1 (stereo unspecified)	/	/	/	/	14µM*	/
C#CCOCCOCCOCCNc1nc(N2CCN(C(=O)CCCCCCCCCCNC(=O)[C@H](CCCCN)n3cc(CCO)nn3)CC2)nc(N2CCN(C(=O)CCCCCCCCCCNC(=O)[C@H](CCCCN)n3cc(CCO)nn3)CC2)n1	?	79µM*	-15%	14%	/	13%
CC(/C=C1\SC(=S)N(NC(=O)c2ccncc2)C1=O)=C\c1ccccc1	-6%	-15%	-10%	?	1%	23%
CC(=O)c1sc(C(=O)O)c(-c2ccco2)c1-c1ccco1	22µM*	?	45µM*	?	20µM*	-27%

Screening results: PubChem, National Center for Advancing Translational Sciences (NCATS)
